Experimental findings from PubChem BioAssay are described below.

This assay in a line: NFkB reporter suppression in cystic fibrosis bronchial cells – cell-based, uHTS hits, panel, cytotoxicity readout, dose response (AID 624344). The note with it: CF bronchial epithelial cells, PAF-induced NFkB reporter inhibition, with PAF, run 1; at 79 µM (top of the series) unless noted.
A word on the inhibition: it is the change of the read-out against control, counted positive when it falls. In the case of `Cc1nnc(SCC(=O)N2CCC(c3noc4ccc(F)cc34)CC2)s1`, the inhibition was determined as 101%. The same measure for `Cc1cc2cc(CCNC(=O)C(=O)c3c[nH]c4ccccc34)c(=O)[nH]c2cc1C`: 94.2%; for `CC(=O)c1c(C)n(-c2ccc(C)cc2C)c2ccc(O)cc12`: 106%. The same measure for `c1ccc(-c2nc3nonc3nc2-c2ccccc2)cc1`: 102%.

For the compound `COc1ccc(S(=O)(=O)c2c(O)c3ccc(C(=O)Nc4ccccc4Cl)cc3[nH]c2=O)cc1`, the inhibition was 96.9%.

Take `CCc1cc2c(Sc3nc4ccccc4s3)ncnc2s1`: the inhibition turned out to be 114%.

On to `CC(C)(C)OC(=O)NCCCCCNC(=O)c1nc[nH]c1C(=O)NCC(=O)OCc1ccccc1`, for which the inhibition was 111%. To `C=C1C(=O)O[C@H]2C[C@H]1[C@@H](OC(C)=O)C/C(C)=C/CC/C(C)=C\CC[C@]2(C)O` belongs 107%; to `ON=C1c2ccccc2-c2cc(Br)ccc21`, 117%. As for `C=C(C)[C@@H]1CC[C@]2(C(=O)O)CC[C@]3(C)[C@H](CC[C@@H]4[C@@]5(C)CC[C@H](O)C(C)(C)[C@@H]5CC[C@]43C)[C@@H]12`, the inhibition came to 47.9%. The same measure for `O=C(Nc1ccc([N+](=O)[O-])cc1)Nc1ccc(Cl)cc1F`: 109%. For the compound `Nc1nc(N)nc(-c2ccc(Cl)c(Cl)c2)n1`, the inhibition is 116%.

As for `CC(=O)N1CC(=O)N=C1SCC(=O)Nc1nc(C)c(-c2ccccc2)s1`, the inhibition is 62.6%. To `Cc1ccc(S(=O)(=O)n2cc(-c3ccccc3)c3ccccc32)cc1` belongs 114%; to `Cc1ccc(C(=O)Nc2cccc(C(F)(F)F)c2)cc1NC(=O)c1cnnc2ccccc12`, 105%. As for `COc1ccc(OC)c(-c2nnc3n2N=C(c2ccc(OC)c(OCC4CC4)c2)CS3)c1`, the inhibition was 113%.
